Laboratory results from ChEMBL document CHEMBL1857833, “Screening and optimization of specific chemical series against human African Trypanosomiasis (HAT)”.
“And” between values parts separate entries of the source, which are not always exact repeats. Identical values can stand only once. Among all 4,400 compounds or so, about 390 (8.9%) showed an effect of 50% or more. The entries come from a sample that favours strong results as a whole.

Each compound was assayed on Trypanosoma brucei (assay: DNDI: Inhibition of Human African Trypanosomiasis, SBRI 427, in vitro at 2 ug.mL-1).
Format: functional
In the case of CC(C)(C)CN/C(=N\O)c1ccc(Oc2ccc3oc4ccccc4c3c2)nc1, the “% inhibition” value is reported as 8%. For COc1cccc(OC)c1CNCc1coc(-c2ccc(Br)cc2)n1, the “% inhibition” value was 7%. FC(F)(F)c1ccc(-c2nc(CNc3cc[nH]n3)co2)cc1 was tested, and the “% inhibition” value was 40%. In the case of Cc1ccc(/C(=N/O)NCc2ccccc2)c(OCc2ccccn2)n1, the “% inhibition” value is reported as 13%. With Cc1cc(Oc2ccc(/C(=N/O)NCC3CC3)cn2)cc(C(C)C)c1 the “% inhibition” value was 97%. With CCOc1ccccc1-c1nc(CNCCC2=CCCCC2)co1 the “% inhibition” value was 53%. With COCCN(Cc1coc(-c2ccccc2C)n1)C(C)C the “% inhibition” value was -31%. In the case of COc1cc(C)ccc1Oc1nc(C)ccc1/C(=N/O)Nc1ccccc1, the “% inhibition” value is reported as -6%. For Cc1ccccc1CN/C(=N\O)c1cccnc1Oc1c(F)cccc1F, the “% inhibition” value was 95%. In the case of Cc1cccc(-c2nc(CN(Cc3ccccn3)Cc3ccccn3)co2)c1, the “% inhibition” value is reported as 63%. O/N=C(\NCc1ccccc1F)c1ccnc(Oc2ccc(F)c(Cl)c2)c1 was tested, and the “% inhibition” value was 44%. For N#CCCN(Cc1coc(-c2ccc(Cl)cc2Cl)n1)CC1CCCO1 (stereo unspecified), the “% inhibition” value was 9%. COc1ccc(Oc2ncccc2/C(=N/O)Nc2ccc(C(C)C)cc2)cc1 was tested, and the “% inhibition” value was -14%. COc1ccc(Oc2cc(/C(=N/O)N3CCC=N3)ccn2)cc1 was tested, and the “% inhibition” value was 39%. With O/N=C(\NCc1ccccc1F)c1cccnc1OCC(F)(F)F the “% inhibition” value was -12%. With CC1CCC(N/C(=N\O)c2ccnc(Oc3cccc4cnccc34)c2)CC1 (stereo unspecified) the “% inhibition” value was 10%. In the case of CCC(CC)N/C(=N\O)c1ccc(Oc2cc(C)cc(C(C)C)c2)nc1, the “% inhibition” value is reported as -7%. Clc1ccccc1-c1nc(CNC(Cc2ccccc2)c2ccccc2)co1 (stereo unspecified) was tested, and the “% inhibition” value was -20%. CC1CCCCN1CCCNCc1coc(-c2ccc(F)cc2)n1 (stereo unspecified) was tested, and the “% inhibition” value was 72%. In the case of CCCCC(CC)CNCc1coc(-c2ccc(Br)cc2)n1 (stereo unspecified), the “% inhibition” value is reported as -12%. With O/N=C(/c1cccnc1Oc1ccc(-n2cncn2)cc1)N1CCCc2ccccc21 the “% inhibition” value was 10%. With Cc1ccc([C@@H](C)NCc2coc(-c3cccc4ccccc34)n2)cc1 the “% inhibition” value was 79%. In the case of COc1ccccc1Oc1ncccc1/C(=N/O)NC1CCCC1, the “% inhibition” value is reported as 99%. With CSc1ccccc1Oc1ncccc1/C(=N/O)N1CCN(c2ccccc2)CC1 the “% inhibition” value was 22%. With COc1ccc(Oc2ncccc2/C(=N/O)NCc2ccncc2)cc1 the “% inhibition” value was -2%. Cc1ccc(/C(=N/O)N(C)Cc2ccco2)c(Oc2cccc(C(C)C)c2)n1 was tested, and the “% inhibition” value was 67%. For COc1ccc(Oc2cc(/C(=N/O)Nc3ccccc3)ccn2)cc1, the “% inhibition” value was 15%. For CCCN/C(=N\O)c1cccnc1Oc1ccccc1OCc1ccccc1, the “% inhibition” value was -7%. In the case of Fc1cccc(-c2nc(CN3CCCCCC3)co2)c1, the “% inhibition” value is reported as 5%. For CSCCN/C(=N\O)c1cccnc1Oc1c(F)cccc1F, the “% inhibition” value was 78%. For O/N=C(/c1cccnc1Oc1c(F)cccc1F)N1CCC2CCCCC2C1 (stereo unspecified), the “% inhibition” value was -13%. With Cc1cn(/C(=N\O)c2ccc(C)nc2Oc2cccc(F)c2)cn1 the “% inhibition” value was 0%. In the case of O/N=C(\NC1CCCC1)c1ccc(Oc2cccc3c2CCCC3)nc1, the “% inhibition” value is reported as 97%. For Cc1ccc(-c2nc(CN3CC[C@H]4CCCC[C@@H]4C3)co2)cc1, the “% inhibition” value was 25%. For CCOc1ccccc1-c1nc(CN(CCOC)C(C)C)co1, the “% inhibition” value was 1%. With O/N=C(\NCC1CCCCC1)c1ccc(Oc2ccc(-n3ccnc3)cc2)nc1 the “% inhibition” value was 78%. With CSc1ccc(Oc2ccc(/C(=N/O)NCc3ccccc3C)cn2)cc1 the “% inhibition” value was -7%. For CCOc1ccc(-c2nc(CN3CCC(N4CCCCC4)CC3)co2)cc1, the “% inhibition” value was 9%. COc1ccc(Oc2ncccc2/C(=N/O)NC2CCCC2)cc1 was tested, and the “% inhibition” value was 99%. Cc1ccc(/C(=N/O)NC2CCCCC2)c(Oc2cc(Cl)ccc2Cl)n1 was tested, and the “% inhibition” value was 97%. In the case of Cc1ccc(/C(=N/O)N(C)Cc2ccco2)c(Oc2cccc(F)c2)n1, the “% inhibition” value is reported as 22%. For COc1ccc(Oc2ncccc2/C(=N/O)NCc2ccccn2)cc1, the “% inhibition” value was 2%. Cc1ccc(Oc2ncccc2/C(=N/O)NCc2ccccc2)cc1 was tested, and the “% inhibition” value was 12%. O/N=C(\NCc1ccncc1)c1ccc(Oc2ccc(Cl)cc2)nc1 was tested, and the “% inhibition” value was -11%. In the case of C#CC1(NCc2coc(-c3cccc(F)c3)n2)CCCCC1, the “% inhibition” value is reported as 18%. For c1ccc(CN2CCC(NCc3coc(-c4cccc5ccccc45)n3)CC2)cc1, the “% inhibition” value was 66%. For CCOc1ccccc1-c1nc(CN(CC)Cc2ccncc2)co1, the “% inhibition” value was 12%. With FC(F)(F)c1ccc(-c2nc(CNc3ccc(Oc4ccccc4)cc3)co2)cc1 the “% inhibition” value was 4%. In the case of Cc1cc(C)cc(Oc2nc(C)ccc2/C(=N/O)NCC2CCCCC2)c1, the “% inhibition” value is reported as 14%. For CN(C)CCCNCc1coc(-c2ccc(F)cc2)n1, the “% inhibition” value was 73%. CC(C)(C)COc1ncccc1/C(=N/O)N1CCCCCC1 was tested, and the “% inhibition” value was 8%. For COc1cc2c(cc1OC)C(C(C)C)N(Cc1coc(-c3ccc(F)cc3)n1)CC2 (stereo unspecified), the “% inhibition” value was 5%. In the case of CC(C)N(C)Cc1coc(-c2ccccc2Cl)n1, the “% inhibition” value is reported as 4%. With CSc1ccc(Oc2nc(C)ccc2/C(=N/O)NCC(C)(C)C)cc1 the “% inhibition” value was -6%. For Cc1cccc(Oc2nc(C)ccc2/C(=N/O)N2CCSCC2)c1, the “% inhibition” value was 1%. With CC(C)c1ccc(N/C(=N\O)c2ccnc(Oc3ccc(F)c(Cl)c3)c2)cc1 the “% inhibition” value was 0%. With Cc1ccc(/C(=N/O)NCC2CC2)c(Oc2ccc3oc4ccccc4c3c2)n1 the “% inhibition” value was 5%. Cc1ccc(/C(=N/O)NC2CCC(C)CC2)c(Oc2c(F)c(F)cc(F)c2F)n1 (stereo unspecified) was tested, and the “% inhibition” value was 22%. With O/N=C(\NCc1c(F)cccc1F)c1ccnc(Oc2ccc(Cl)cc2)c1 the “% inhibition” value was 12%. For FC(F)(F)CNCc1coc(-c2ccc(Cl)cc2Cl)n1, the “% inhibition” value was 23%. With COc1ccc(CN/C(=N\O)c2ccc(Oc3cccc(F)c3)nc2)cc1 the “% inhibition” value was -3%. In the case of Brc1ccccc1-c1nc(CNCCC2=CCCCC2)co1, the “% inhibition” value is reported as -2%. CCOC(=O)C1CCCCN1Cc1coc(-c2ccccc2C)n1 (stereo unspecified) was tested, and the “% inhibition” value was 1%. With CCOc1ccc(-c2nc(CN(C)C3CCCCC3)co2)cc1 the “% inhibition” value was 5%. With COc1ccc(-c2nc(CN3CCC(C)CC3)co2)cc1 the “% inhibition” value was 12%. In the case of CCC(C)(C)N/C(=N\O)c1ccc(Oc2cc(C)cc(C(C)C)c2)nc1, the “% inhibition” value is reported as 91%. In the case of Cc1ccc(/C(=N/O)NC2CCc3ccccc32)c(OCc2ccccn2)n1 (stereo unspecified), the “% inhibition” value is reported as 5%. In the case of CCC(CC)N/C(=N\O)c1cccnc1Oc1ccc(C)c2c1CCC2, the “% inhibition” value is reported as 99%. O/N=C(\NC1CCCCC1)c1ccnc(Oc2cccc3c2CCCC3)c1 was tested, and the “% inhibition” value was 99%. In the case of CCN(/C(=N\O)c1ccc(C)nc1Oc1cccc(C(C)C)c1)C(C)C, the “% inhibition” value is reported as -4%. CC1CCCCN1Cc1coc(-c2ccco2)n1 (stereo unspecified) was tested, and the “% inhibition” value was 1%. CCc1ccc(Oc2ncccc2/C(=N/O)NCc2cccnc2)cc1 was tested, and the “% inhibition” value was 3%. In the case of Cc1ccc(Oc2nc(C)ccc2/C(=N/O)N2CCN(C)CC2)cc1, the “% inhibition” value is reported as 19%. For CCOc1ccc(-c2nc(CN(C)c3ccccc3)co2)cc1, the “% inhibition” value was -8%. Cc1ccc(/C(=N/O)NC2CCc3ccccc32)c(Oc2cccc(F)c2)n1 (stereo unspecified) was tested, and the “% inhibition” value was 23%. For C=CCN1CCN(/C(=N\O)c2cccnc2Oc2ccc(Cl)cc2)CC1, the “% inhibition” value was 7%. Cc1ccc(Oc2nc(C)ccc2/C(=N/O)NCC2CCCCC2)c(C)c1 was tested, and the “% inhibition” value was 62%. With C=COCCCNCc1coc(-c2ccc(C)cc2)n1 the “% inhibition” value was -5%. In the case of COc1cc(-c2nc(CN3CCC(Cc4ccccc4)CC3)co2)cc(OC)c1OC, the “% inhibition” value is reported as 6%. In the case of COc1ccc(CN/C(=N\O)c2cccnc2Oc2ccc(SC)c(C)c2)cc1, the “% inhibition” value is reported as 4%. With CC(NCc1coc(-c2ccc(C(F)(F)F)cc2)n1)c1ccccc1 (stereo unspecified) the “% inhibition” value was 2%. With COc1ccc(Oc2ncccc2/C(=N/O)NCc2ccccc2C)cc1 the “% inhibition” value was 85%. With Cc1ccc(Oc2nc(C)ccc2/C(=N/O)NCC(C)C)c(C)c1 the “% inhibition” value was 20%. For CCC1CCCCN1Cc1coc(-c2ccccc2Cl)n1 (stereo unspecified), the “% inhibition” value was -10%. CCOc1ccccc1Oc1ncccc1/C(=N/O)NCCOC was tested, and the “% inhibition” value was 13%. For COc1ccc(Oc2nc(C)ccc2/C(=N/O)N2CCC=N2)cc1, the “% inhibition” value was 8%. CSc1ccc(Oc2nc(C)ccc2/C(=N/O)N2CCCc3ccccc32)cc1C was tested, and the “% inhibition” value was 10%. In the case of CCOc1ccccc1-c1nc(CNC(C)c2cccc3ccccc23)co1 (stereo unspecified), the “% inhibition” value is reported as 5% and 9%. In the case of C=CCc1ccc(Oc2cc(/C(=N/O)NCc3cccc(OC)c3)ccn2)c(OC)c1, the “% inhibition” value is reported as 35%. For O/N=C(\NCCN1CCOCC1)c1ccc(Oc2ccc(Cl)cc2)nc1, the “% inhibition” value was -2%. With CCN(C)Cc1coc(-c2cccc(F)c2)n1 the “% inhibition” value was -10%. Cc1ccc(Oc2cc(/C(=N/O)NCC3CC3)ccn2)c2c1CCC2 was tested, and the “% inhibition” value was 40%. CCOC(=O)C1CCN(Cc2coc(-c3cccc(OC)c3)n2)CC1 was tested, and the “% inhibition” value was 37%. For CCc1ccc(Oc2ccc(/C(=N/O)NC(CC)CC)cn2)cc1, the “% inhibition” value was 7%. In the case of CCOc1ccc(-c2nc(CNC3C[C@H]4CC[C@@H]3C4)co2)cc1 (stereo partly specified), the “% inhibition” value is reported as 11%. For CN(Cc1ccco1)/C(=N\O)c1cccnc1Oc1ccc(Cl)cc1, the “% inhibition” value was 4%. For Cc1ccc(/C(=N/O)N2C(C)C=CC2C)c(Oc2ccc(F)c(Cl)c2)n1 (stereo unspecified), the “% inhibition” value was 8%. For COc1ccccc1Oc1ncccc1/C(=N/O)NCc1c(F)cccc1F, the “% inhibition” value was 28%. In the case of Fc1ccc(-c2nc(CNCCN3CCCC3)co2)cc1, the “% inhibition” value is reported as 1%. Cc1cccc(-c2nc(Cn3cc(-c4ccccc4)c(C)n3)co2)c1 was tested, and the “% inhibition” value was -11%. For Cc1ccc(/C(=N/O)NC2CC(C)CC(C)(C)C2)c(Oc2ccc(Cl)cc2-c2ccno2)n1 (stereo unspecified), the “% inhibition” value was 16%. For CCC(CC)N/C(=N\O)c1ccc(Oc2cccc3c2CCCC3)nc1, the “% inhibition” value was 76%. Cc1ccccc1CN/C(=N\O)c1cccnc1Oc1cccc(C)c1C was tested, and the “% inhibition” value was 85%. In the case of COc1ccc(CN/C(=N\O)c2ccnc(Oc3ccc(C)c4c3CCC4)c2)cc1, the “% inhibition” value is reported as 21%. In the case of CCC(C)(C)N/C(=N\O)c1cccnc1Oc1ccc2ccccc2c1, the “% inhibition” value is reported as 99%. For COc1ccc(CN/C(=N\O)c2cccnc2OCC(C)C)cc1, the “% inhibition” value was -1%. Cc1cc(N2CCN(Cc3coc(-c4cccc5ccccc45)n3)CC2)c2ccccc2n1 was tested, and the “% inhibition” value was 52%. With COc1cccc(CN/C(=N\O)c2ccc(C)nc2Oc2cc(Cl)ccc2Cl)c1 the “% inhibition” value was -48%. With CCC(CC)N/C(=N\O)c1ccc(C)nc1Oc1cccc(C(C)C)c1 the “% inhibition” value was 6%. For COc1cccc(Oc2ccc(/C(=N/O)N3CCN(c4ccccc4)CC3)cn2)c1, the “% inhibition” value was -6%. Cc1cccc(-c2nc(CN3CCN(c4ccc(F)cc4)CC3)co2)c1 was tested, and the “% inhibition” value was 18%.
